Assay [1] has as its target T1, Serine/threonine-protein kinase TBK1 (Homo sapiens) (UniProt Q9UHD2).
T1 sequence (whole entry): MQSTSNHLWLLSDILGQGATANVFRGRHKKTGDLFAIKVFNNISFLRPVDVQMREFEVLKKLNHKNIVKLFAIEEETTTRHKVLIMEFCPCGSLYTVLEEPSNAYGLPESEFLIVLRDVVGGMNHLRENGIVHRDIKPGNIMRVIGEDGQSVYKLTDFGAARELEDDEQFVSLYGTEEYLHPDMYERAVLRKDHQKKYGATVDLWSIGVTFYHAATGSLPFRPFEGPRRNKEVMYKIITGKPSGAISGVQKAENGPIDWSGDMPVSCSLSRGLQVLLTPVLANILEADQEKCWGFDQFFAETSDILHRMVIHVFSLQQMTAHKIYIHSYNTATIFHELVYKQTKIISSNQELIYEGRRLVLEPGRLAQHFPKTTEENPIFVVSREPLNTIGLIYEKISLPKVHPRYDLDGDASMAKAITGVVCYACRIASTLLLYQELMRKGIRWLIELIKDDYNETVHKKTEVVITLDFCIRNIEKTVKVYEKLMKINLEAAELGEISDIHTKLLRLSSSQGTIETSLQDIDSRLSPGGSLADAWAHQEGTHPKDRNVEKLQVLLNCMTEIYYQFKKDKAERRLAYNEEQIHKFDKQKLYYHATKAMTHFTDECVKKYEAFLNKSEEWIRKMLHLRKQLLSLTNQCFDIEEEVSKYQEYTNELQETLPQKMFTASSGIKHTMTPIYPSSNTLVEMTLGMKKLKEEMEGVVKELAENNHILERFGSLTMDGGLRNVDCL
To be noted: at 10 µM.

The target of assay [2] is T2, TGF-beta receptor type-1 (Homo sapiens) (UniProt P36897).
T2 sequence (whole entry): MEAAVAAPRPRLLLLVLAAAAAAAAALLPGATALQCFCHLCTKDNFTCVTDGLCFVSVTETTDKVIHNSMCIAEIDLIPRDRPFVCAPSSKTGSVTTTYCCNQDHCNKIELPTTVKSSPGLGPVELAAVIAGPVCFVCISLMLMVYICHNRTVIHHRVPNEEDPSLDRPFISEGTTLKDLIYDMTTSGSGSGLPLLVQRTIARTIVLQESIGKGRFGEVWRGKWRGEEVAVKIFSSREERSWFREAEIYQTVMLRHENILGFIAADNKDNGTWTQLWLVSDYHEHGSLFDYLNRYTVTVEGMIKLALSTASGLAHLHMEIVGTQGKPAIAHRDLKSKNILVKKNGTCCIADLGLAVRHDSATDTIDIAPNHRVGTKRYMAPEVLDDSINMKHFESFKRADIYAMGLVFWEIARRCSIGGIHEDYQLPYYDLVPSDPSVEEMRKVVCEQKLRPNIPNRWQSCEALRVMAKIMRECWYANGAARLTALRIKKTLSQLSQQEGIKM
To be noted: at 1 µM.

Assay [3] concerns the target T2, TGF-beta receptor type-1 (Homo sapiens). Conditions: at 10 µM.
For assay [4], the target named is Insulin-like growth factor 1 receptor (Homo sapiens) (UniProt P08069). To be noted: at 1 µM.
Sequence of Insulin-like growth factor 1 receptor (Homo sapiens) (P08069 31-736 limits assumed): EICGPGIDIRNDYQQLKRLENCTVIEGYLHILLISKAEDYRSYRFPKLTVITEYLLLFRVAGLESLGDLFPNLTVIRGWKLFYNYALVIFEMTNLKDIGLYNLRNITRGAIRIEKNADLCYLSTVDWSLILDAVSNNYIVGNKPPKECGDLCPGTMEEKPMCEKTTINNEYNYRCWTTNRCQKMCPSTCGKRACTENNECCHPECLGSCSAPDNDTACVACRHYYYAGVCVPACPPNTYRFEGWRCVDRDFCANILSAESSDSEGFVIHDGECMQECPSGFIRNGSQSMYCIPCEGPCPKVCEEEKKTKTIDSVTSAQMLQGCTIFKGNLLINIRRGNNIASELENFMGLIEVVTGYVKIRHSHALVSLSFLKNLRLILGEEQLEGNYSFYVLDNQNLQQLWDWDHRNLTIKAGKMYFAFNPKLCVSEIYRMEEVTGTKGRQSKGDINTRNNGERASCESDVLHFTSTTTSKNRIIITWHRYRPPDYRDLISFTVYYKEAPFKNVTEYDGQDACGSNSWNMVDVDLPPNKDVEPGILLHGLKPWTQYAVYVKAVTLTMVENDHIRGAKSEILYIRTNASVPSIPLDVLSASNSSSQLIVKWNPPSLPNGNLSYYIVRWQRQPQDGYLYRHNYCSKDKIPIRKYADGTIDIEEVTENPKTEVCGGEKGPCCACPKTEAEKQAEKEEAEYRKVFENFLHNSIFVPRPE
Sequence of Insulin-like growth factor 1 receptor (Homo sapiens) (P08069 741-1367 limits assumed): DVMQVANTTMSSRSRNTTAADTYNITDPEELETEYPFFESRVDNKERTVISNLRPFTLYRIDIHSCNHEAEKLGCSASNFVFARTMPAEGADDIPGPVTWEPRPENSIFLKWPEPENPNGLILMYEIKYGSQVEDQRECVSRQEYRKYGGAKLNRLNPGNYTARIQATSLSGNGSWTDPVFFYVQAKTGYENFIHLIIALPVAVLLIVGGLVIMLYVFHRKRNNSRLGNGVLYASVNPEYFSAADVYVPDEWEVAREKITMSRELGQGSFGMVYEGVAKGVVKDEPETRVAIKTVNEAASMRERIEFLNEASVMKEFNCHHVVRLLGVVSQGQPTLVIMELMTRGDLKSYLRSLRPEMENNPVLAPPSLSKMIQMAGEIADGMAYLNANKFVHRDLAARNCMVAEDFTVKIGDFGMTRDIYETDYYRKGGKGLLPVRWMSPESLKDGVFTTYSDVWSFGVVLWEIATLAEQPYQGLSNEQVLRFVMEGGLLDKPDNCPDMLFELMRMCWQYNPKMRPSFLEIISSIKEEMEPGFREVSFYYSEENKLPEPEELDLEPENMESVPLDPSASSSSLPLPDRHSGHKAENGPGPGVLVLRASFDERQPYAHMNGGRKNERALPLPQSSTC
The target is the same in assay [5]. Conditions: at 10 µM.
Assay [6] has as its target T3, Inhibitor of nuclear factor kappa-B kinase subunit alpha (Homo sapiens) (UniProt O15111).
T3 sequence (whole entry): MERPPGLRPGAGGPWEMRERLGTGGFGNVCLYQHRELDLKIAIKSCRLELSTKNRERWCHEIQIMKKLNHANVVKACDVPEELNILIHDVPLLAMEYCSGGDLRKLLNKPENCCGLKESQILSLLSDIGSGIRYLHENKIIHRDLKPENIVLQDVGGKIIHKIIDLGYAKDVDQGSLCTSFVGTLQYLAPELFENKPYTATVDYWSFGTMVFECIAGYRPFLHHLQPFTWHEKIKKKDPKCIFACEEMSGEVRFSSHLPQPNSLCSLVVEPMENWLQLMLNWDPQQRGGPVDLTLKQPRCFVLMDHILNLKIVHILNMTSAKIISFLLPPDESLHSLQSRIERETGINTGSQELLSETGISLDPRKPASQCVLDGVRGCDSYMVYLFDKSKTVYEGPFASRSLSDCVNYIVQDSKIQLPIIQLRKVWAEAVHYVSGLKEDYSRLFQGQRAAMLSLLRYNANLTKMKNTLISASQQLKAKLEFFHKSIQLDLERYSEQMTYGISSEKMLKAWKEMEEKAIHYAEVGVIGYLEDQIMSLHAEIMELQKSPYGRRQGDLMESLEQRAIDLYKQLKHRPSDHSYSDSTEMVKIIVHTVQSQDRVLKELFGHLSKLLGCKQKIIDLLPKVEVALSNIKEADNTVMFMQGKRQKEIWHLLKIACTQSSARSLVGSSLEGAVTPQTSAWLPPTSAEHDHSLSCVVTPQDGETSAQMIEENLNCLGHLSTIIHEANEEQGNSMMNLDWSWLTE
Conditions: at 1 µM.

Assay [7] addresses T3, Inhibitor of nuclear factor kappa-B kinase subunit alpha (Homo sapiens). To be noted: at 10 µM.
The target of assay [8] is T4, Inhibitor of nuclear factor kappa-B kinase subunit beta (Homo sapiens) (UniProt O14920).
T4 sequence (whole entry): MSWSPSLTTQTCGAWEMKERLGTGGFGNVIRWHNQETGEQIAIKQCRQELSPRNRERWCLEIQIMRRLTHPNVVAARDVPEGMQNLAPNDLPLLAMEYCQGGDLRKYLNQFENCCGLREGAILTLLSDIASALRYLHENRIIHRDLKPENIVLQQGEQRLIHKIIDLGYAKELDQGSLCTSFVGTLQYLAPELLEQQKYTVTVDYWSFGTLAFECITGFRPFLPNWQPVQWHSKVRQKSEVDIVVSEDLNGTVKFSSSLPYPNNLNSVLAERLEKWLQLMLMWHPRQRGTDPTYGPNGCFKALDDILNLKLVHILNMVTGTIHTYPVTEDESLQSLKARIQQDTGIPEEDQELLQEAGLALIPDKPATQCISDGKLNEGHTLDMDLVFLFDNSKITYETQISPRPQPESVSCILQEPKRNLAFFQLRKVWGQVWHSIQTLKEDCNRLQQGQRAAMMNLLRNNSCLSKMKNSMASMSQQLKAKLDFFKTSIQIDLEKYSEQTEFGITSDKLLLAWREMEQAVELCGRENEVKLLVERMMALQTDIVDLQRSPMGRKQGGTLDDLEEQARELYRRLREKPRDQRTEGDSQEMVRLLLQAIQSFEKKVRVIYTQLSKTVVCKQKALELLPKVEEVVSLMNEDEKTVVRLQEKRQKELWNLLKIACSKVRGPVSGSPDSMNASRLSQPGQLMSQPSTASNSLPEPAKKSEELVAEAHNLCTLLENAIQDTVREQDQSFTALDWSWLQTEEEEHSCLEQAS
To be noted: at 1 µM.

Assay [9] addresses T4, Inhibitor of nuclear factor kappa-B kinase subunit beta (Homo sapiens). To be noted: at 10 µM.
The target in assay [10] is Insulin receptor (Homo sapiens) (UniProt P06213). To be noted: at 1 µM.
Sequence of Insulin receptor (Homo sapiens) (P06213 28-758 limits assumed): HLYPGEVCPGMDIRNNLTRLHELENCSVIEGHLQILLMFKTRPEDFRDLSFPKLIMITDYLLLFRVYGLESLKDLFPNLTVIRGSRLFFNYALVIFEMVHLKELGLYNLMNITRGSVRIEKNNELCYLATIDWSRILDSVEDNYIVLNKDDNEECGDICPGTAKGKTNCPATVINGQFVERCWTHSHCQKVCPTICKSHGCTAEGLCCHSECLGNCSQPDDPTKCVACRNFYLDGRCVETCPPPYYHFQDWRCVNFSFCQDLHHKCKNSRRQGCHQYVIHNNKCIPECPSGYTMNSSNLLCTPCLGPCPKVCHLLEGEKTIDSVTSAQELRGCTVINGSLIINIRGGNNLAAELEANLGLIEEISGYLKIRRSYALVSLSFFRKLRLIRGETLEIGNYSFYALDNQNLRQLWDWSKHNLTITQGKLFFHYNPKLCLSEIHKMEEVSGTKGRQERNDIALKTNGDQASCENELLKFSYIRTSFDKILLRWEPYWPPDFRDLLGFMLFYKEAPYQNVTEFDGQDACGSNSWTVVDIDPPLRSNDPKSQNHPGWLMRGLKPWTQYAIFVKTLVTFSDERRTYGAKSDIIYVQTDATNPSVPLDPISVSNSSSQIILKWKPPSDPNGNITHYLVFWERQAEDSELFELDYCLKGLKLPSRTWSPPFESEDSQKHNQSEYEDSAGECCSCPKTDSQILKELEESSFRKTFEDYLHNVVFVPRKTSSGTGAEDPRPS
Sequence of Insulin receptor (Homo sapiens) (P06213 763-1382 limits assumed): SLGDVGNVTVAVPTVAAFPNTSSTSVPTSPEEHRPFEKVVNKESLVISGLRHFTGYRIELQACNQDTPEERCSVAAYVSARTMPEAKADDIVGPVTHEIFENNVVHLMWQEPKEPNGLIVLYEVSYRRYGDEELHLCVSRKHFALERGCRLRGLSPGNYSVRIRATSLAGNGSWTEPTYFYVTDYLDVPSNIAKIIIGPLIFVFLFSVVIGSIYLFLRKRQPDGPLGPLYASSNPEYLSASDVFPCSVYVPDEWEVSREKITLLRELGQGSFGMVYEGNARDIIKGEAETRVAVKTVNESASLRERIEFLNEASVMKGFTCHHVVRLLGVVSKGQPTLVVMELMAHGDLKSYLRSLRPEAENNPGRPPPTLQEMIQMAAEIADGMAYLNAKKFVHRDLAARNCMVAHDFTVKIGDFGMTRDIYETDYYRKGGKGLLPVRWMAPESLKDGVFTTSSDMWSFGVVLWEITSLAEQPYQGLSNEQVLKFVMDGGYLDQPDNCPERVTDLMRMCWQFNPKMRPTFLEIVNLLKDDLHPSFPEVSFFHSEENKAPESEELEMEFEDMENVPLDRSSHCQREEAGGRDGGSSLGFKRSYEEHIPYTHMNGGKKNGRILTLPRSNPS

Regarding `Cn1cc(/C=C2\C(=O)Nc3ccc(S(N)(=O)=O)cc32)c2ccccc21`, the residual activity in [1] was 10%; in assay [2], 100%; in assay [3] it was 96%; in [4], 81%; in assay [5] it was 86%; in assay [6], 100%. For the same compound, the residual activity is 92% in [7], 87% in [8], 78% in assay [9] and 91% in assay [10].

Broadly, the residual activity is what remains of the control signal, in per cent. Higher therefore signals much activity left.
